Shown are actives, neighbours in structure and some others; about 2.3% of the full set was active somewhere.
CHO-K1 Ca antag: nonselective inhibitor or artifact in parental CHO-K1 cells; ATP-induced calcium, Fluo-8 fluorescence; AID 602250; inhibition, % at 3 µM; actives 0.6% (n = 360,000);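 active = inhibition above a per-plate cutoff, the plate's mean sample inhibition plus 3 SD, cut at about 24% in these data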;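 also: 0% = DMSO plus EC80 ATP and 100% = DMSO alone without ATP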
CHO-K1 Ca ag: counter-screen for M1 agonists: effect in parental CHO-K1 cells | Fluo-8 calcium fluorescence; scaled to maximal ATP response, vehicle zero | activation, % at 3 µM | actives 0.48% (n = 360,000) | AID 602248, 2012; in the data active = activation above about 15%;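 also: untransfected CHO-K1 host cells lacking M1 receptor as counterscreen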
CHRM1 PAM: human M1 muscarinic receptor positive allosteric modulators, primary screen, CHO-K1 cells, Fluo-8 calcium fluorescence, 1536-well | CHO-K1 hM1, ACh EC20; 0% = ACh EC20, 100% = maximal ACh | activation, % at 3 µM | actives 0.088% (n = 360,000) | AID 588819, 2011; in the data active = activation above about 19%, passing the limit was not always enough
Target sequence (P11229 whole entry, looked up): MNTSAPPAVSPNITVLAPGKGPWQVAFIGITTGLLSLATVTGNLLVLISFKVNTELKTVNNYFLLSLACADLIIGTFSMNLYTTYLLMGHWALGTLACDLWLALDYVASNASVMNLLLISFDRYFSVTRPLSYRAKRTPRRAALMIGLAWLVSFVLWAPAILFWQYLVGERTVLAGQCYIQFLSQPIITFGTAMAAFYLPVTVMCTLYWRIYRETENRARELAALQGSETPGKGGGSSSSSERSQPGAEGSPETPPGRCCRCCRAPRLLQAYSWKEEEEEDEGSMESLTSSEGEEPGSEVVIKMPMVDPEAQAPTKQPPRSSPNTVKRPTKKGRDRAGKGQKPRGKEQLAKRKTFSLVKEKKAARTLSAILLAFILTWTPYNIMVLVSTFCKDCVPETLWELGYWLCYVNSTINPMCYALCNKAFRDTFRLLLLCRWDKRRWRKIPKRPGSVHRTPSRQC
M1 PAM parental: nonselective calcium activators in parental CHO-K1 cells, primary screen, counter-screen for M1 PAM project, cell-based, Fluo-8 calcium fluorescence, full deck, 1536-well; activation, % at 3 µM; AID 602247, 2012; ATP EC20; 0% at ATP EC20, 100% at ATP max; actives 0.02% (n = 360,000);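 active = activation above the run cutoff, the mean activation of all test compounds plus 3 SD, cut at about 40% in these data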;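 also: peak over basal fluorescence ratio in a 140 s read after ATP addition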
CHRM1 antagonist: human M1 muscarinic receptor antagonists, primary screen, CHO-K1 cells, Fluo-8 calcium fluorescence, 1536-well; Muscarinic acetylcholine receptor M1 (Homo sapiens), P11229; CHO-K1 hM1, ACh EC80 antagonist; inhibition, % at 3 µM; actives 1.3% (n = 360,000); AID 588852, 2011;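 active = percent inhibition above its own plate's cutoff, namely the mean of that plate's compound wells plus 3 SD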;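 also: peak over basal fluorescence ratio during 140 s after agonist addition; 0% = ACh EC80 plus DMSO and 100% = DMSO alone without agonist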
M1 ag: human M1 muscarinic receptor agonists, primary screen, Fluo-8 calcium fluorescence, CHO-K1 cells, HTS. CHO-K1 hM1, agonist mode; 0% DMSO, 100% acetylcholine EC100. actives 0.33% (n = 360,000). Muscarinic acetylcholine receptor M1 (Homo sapiens), P11229. activation, % at 3 µM. AID 588814, 2011;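 active = activation above the run's mean compound activation plus 3 SD, cut at about 16% in these data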;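 also: peak over basal fluorescence ratio within a 140 s kinetic read after compound addition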
Numbers without * were called inactive.

SMILES | CHO-K1 Ca antag | CHO-K1 Ca ag | CHRM1 PAM | M1 PAM parental | CHRM1 antagonist | M1 ag
Cc1cccc(Cn2c(N3CCCCC3C)nc3c2c(=O)[nH]c(=O)n3C)c1 (centres undefined) | 1.6 | 0.0 | -28.0 | 3.2 | 32.1* | -10.1
Cc1nnc(SCc2cc(=O)[nH]c(N3CCCCC3)n2)s1 | -5.0 | 0.1 | 1.1 | 13.6 | -1.6 | -4.1
CCOCCn1c(CN2CCN(C)CC2)nc2c1c(=O)n(C)c(=O)n2C | -5.8 | -0.2 | 28.7* | 18.4 | -31.2 | -1.4
CC(=O)Nc1ccc(C(=O)N2CCc3cc4c(cc3C2C)OCCCO4)cc1 (centres undefined) | -0.4 | 0.0 | -33.1 | 13.1 | 57.5* | -12.9
COc1ccccc1NC(=O)CSc1nnc2ccccn12 | -12.9 | 0.1 | 25.2* | 11.0 | -11.6 | 5.8
COc1cccc(CCN2CCC(CNS(=O)(=O)c3cc(-c4cc(C)no4)ccc3OC)CC2)c1 | -14.4 | 3.1 | -22.6 | -1.1 | 37.0* | -3.3
Cc1ccc(CNC(=O)C(C)OC(=O)c2cccs2)cc1 (centres undefined) | -17.9 | 0.0 | 8.0 | 5.0 | -10.5 | -3.1
Cc1ccccc1CN(C)CCc1ccccn1 | -8.9 | -0.1 | 7.7 | 0.7 | -4.5 | -2.0
O=C(NC(=S)N1CCCC1)c1ccccc1F | -5.4 | -0.1 | 1.2 | 8.3 | -5.0 | -1.6
CNc1ccc(C(O)(C(F)(F)F)C(F)(F)F)cc1C(O)(C(F)(F)F)C(F)(F)F | 35.5* | -0.3 | 4.2 | -8.1 | 5.9 | -5.7
O=C(NC1CCCCCCC1)c1cc(COc2ccc3ncccc3c2)on1 | 28.8* | 11.1 | -18.5 | 1.8 | 49.4* | -4.7
COc1ccccc1CNc1nc(NCc2ccccc2F)c2sccc2n1 | 27.7* | 16.5* | -15.9 | 5.0 | 40.2* | 1.3
Cc1ccc(S(=O)(=O)N(C)C)cc1NC(=O)COC(=O)c1ccc2c(c1)OCCO2 | -7.1 | 4.6 | 4.7 | 3.4 | 3.7 | -2.3
Cc1ccc(S(=O)(=O)N2CCCC2C(=O)n2nc(C)cc2C)cc1 (centres undefined) | -4.7 | -0.1 | 7.8 | 15.3 | -8.6 | -4.5
CN(C)CCC=C1c2ccccc2C=Cc2ccccc21 | -20.4 | 3.8 | -25.4 | 34.3 | 98.1* | -6.0
Cc1cc2ncn(C3CC(=O)N(Cc4ccccc4)C3=O)c2cc1C (centres undefined) | -7.8 | 16.7* | -16.7 | -8.2 | 20.8 | 4.8
CCSc1nsc(NC(=O)Nc2cccc(F)c2)n1 | 18.5 | 17.8* | -11.9 | 4.7 | 37.7* | 4.3
COc1cccc(-c2cnc(C(O)c3ccc(F)c(C)c3)[nH]2)c1 (centres undefined) | -13.5 | 2.2 | 4.9 | 23.2 | -7.2 | -0.1
CC(C)CNCC(=O)N1c2ccccc2Sc2ccccc21 | -2.5 | 0.7 | -21.9 | 15.0 | 92.7* | -5.7
CC12CC3CC(C1)CC(C(=O)NNC(=O)c1ccncc1)(C3)C2 | -11.7 | 0.3 | -29.8 | 8.7 | 63.3* | -7.8
CCOC(=O)N1CCN(C(=O)CSCc2ccc(C)cc2)CC1 | 25.8* | -0.3 | -0.7 | -7.8 | 17.5 | -0.2
Cc1cccc(C(=O)Oc2cccc3c(O)cccc23)c1 | -8.2 | 0.5 | -1.4 | 15.1 | 1.1 | -2.0
Cc1ccc(-n2c(SCc3ccc(C(=O)O)cc3)nnc2-c2ccncc2)cc1 | -4.5 | 0.8 | 6.0 | -6.5 | -14.2 | -2.9
CSc1ccc(CN2CCC(Cc3ccccc3)CC2)cc1 | -7.0 | 2.4 | -28.9 | 23.6 | 49.5* | -9.2
CCN(c1ccccc1)S(=O)(=O)c1cc(C(=O)Nc2ccc(F)c(F)c2)ccc1F | 20.3 | 13.4 | -20.6 | -0.2 | 32.6* | -0.3
SMILES | CHO-K1 Ca antag | CHO-K1 Ca ag | CHRM1 PAM | M1 PAM parental | CHRM1 antagonist | M1 ag
COc1ccc(NC(=O)N/C=C/c2ccccc2)cc1 | 8.0 | 15.8* | 4.3 | 18.2 | -1.3 | -9.5
COc1ccccc1-[n+]1c(C)cc(/C=C2\Sc3ccccc3N2C)cc1C | 51.5* | 33.8* | -24.4 | -6.6 | 82.8* | 36.1*
CC1CCN(CCNC(=O)C2CCCN(S(=O)(=O)c3cccc4nsnc34)C2)CC1 (centres undefined) | 34.1* | -1.2 | 7.5 | -27.9 | -9.1 | -6.3
CCn1cc(C(=O)O)c(=O)c2cc(F)c(N3CCN(S(=O)(=O)c4ccc(NC(=O)OC)cc4)CC3)cc21 | -8.7 | 0.1 | 5.1 | 15.8 | 0.4 | -5.1
O=C(CN1C2=NCCCN2c2ccccc21)c1ccc([N+](=O)[O-])cc1 | -19.2 | 1.9 | 10.7 | 20.2 | -4.5 | -9.9
COCCn1c(=NC(=O)/C=C/c2ccccc2)sc2cc(NC(C)=O)ccc21 | 2.1 | 0.6 | 10.2 | 11.8 | 6.0 | 3.4
CCCC(CCC)C(=O)Nc1ccc2c(c1)N(C(=O)CN1CCN(C)CC1)c1ccccc1CC2 | -13.0 | 0.5 | -38.3 | -2.2 | 77.9* | -15.2
CN(C)CC/C=C1/c2ccccc2CS(=O)(=O)c2ccccc21 | -9.1 | 0.9 | -26.5 | 16.9 | 65.7* | -6.2
COc1cccc(OCCSc2nc(N)cc(N)n2)c1 | 26.9* | 0.2 | -4.5 | -6.7 | 10.3 | -1.0
COc1cc(S(=O)(=O)N(Cc2cccs2)CC2CCCO2)ccc1-n1cnnn1 (centres undefined) | 0.6 | 1.1 | -0.5 | 4.3 | -1.5 | -11.2
COc1ccc(CN2CCN(S(=O)(=O)c3ccc(NC(C)=O)cc3)CC2)cc1OC | -20.9 | 4.3 | -1.0 | 6.5 | -1.6 | -1.4
O=C(Nc1ccc(N2CCN(C(=O)c3ccccc3)CC2)cc1)c1ccc2c(c1)OCCO2 | 10.8 | 16.0* | -11.3 | -13.2 | 14.7 | 2.8
COC(=O)c1c(NC(=O)CSc2nnc(C)c(=O)[nH]2)sc(C)c1C | -8.2 | 0.2 | 3.1 | 6.0 | -4.8 | -6.3
COc1ccccc1NC(=O)c1ccc(NC(=O)COC(=O)C2CCCCC2)cc1 | 7.1 | 19.0* | -1.0 | 7.1 | -6.5 | -6.7
CCOCCCNC(=S)N1C2CCC1CC(NC(=O)NC13CC4CC(CC(C4)C1)C3)C2 (centres undefined) | -10.8 | 0.5 | 13.5 | 24.5 | -18.6 | -7.5
CN1CCC(OC(=O)c2ccccc2Cl)CC1 | -3.5 | 0.0 | -32.9 | 2.0 | 48.4* | -13.1
CCOC(=O)C1=C(CC)Nc2ccccc2N/C1=N\S(=O)(=O)c1cc(Br)ccc1Br | 32.7* | 14.6 | -29.7 | -16.4 | 34.0* | -3.0
O=C(N/N=C/c1ccccc1OCc1ccccc1)c1cccs1 | 10.8 | 0.0 | 2.0 | 1.0 | -1.7 | -3.5
